“And” between values parts separate entries of the source, which are not always exact repeats. Identical values can stand only once. Results filed as inconclusive are left out. A number with no mark means an inactive call. Calls follow the shape of the dose curve; as a rule, active = well fitted inhibition curve with a large enough effect; inconclusive = small, poorly fitted or top-dose-only effect; inactive = flat fitted curve, though single readings scatter.
Experiment: Drug repurposing screens with cells derived from glioblastoma tumor samples (AID 1345199); also: nearly all actives have a fitted effect of over 40% in size
Settings: GBM patient neurospheres viability, ATP luminescence, 48 h; at 45.9 µM (top of the series); tumour line D
Outline: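 Four patient lines of CD133+ GBM neurospheres were screened at several concentrations; hits were retested in those lines plus three slower-growing GBM lines, using 48-hour treatment and ATP-based viability.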
% is scaled to controls: 0 for no effect and ±100 for the full control effect.

Compound	activity, negative = cell killing [%]
C[N+]1(C)CCCCC1COC(=O)C(O)(c1ccccc1)c1ccccc1 (stereo not drawn)	-3.36
O=C(CCl)c1ccc(Oc2ccc(C(=O)CCl)cc2)cc1	-6.59
CN[C@H]1C[C@@H](N)[C@H](O)[C@@H](O[C@@H]2O[C@H](CO)[C@H](O)[C@@H]3OC4(O[C@H]23)O[C@H](C(N)CO)[C@H](O)[C@H](O)[C@H]4O)[C@@H]1O (stereo partly drawn)	-24.2
O=C1CCCCC1CN1CCCCC1 (stereo not drawn)	4.04
C[C@@H]1[C@@H]2Cc3ccc(O)cc3[C@@]1(C)CCN2CC1CC1	-18.9
CCOP(=O)(OCC)O/C(=C/Cl)c1ccc(Cl)cc1Cl	-23.4
Clc1ccc(C2(Cn3cncn3)OCCO2)c(Cl)c1	0.916
O=c1[nH]cc(N(CCCl)CCCl)c(=O)[nH]1	-17.9
CC(=O)OC1CN2CCC1CC2 (stereo not drawn)	12
O=C1CN(O)C(c2ccccc2)=c2cc(Cl)ccc2=N1	-10.4
O=C(NC(=O)c1c(F)cccc1F)Nc1ccc(Cl)c(Oc2ncc(C(F)(F)F)cc2Cl)c1	-21.9
O=C(NCNC(=O)NC1C(=O)NC(=O)N1CO)NC1C(=O)NC(=O)N1CO (stereo not drawn)	3.73
Cc1cccc(C(C)c2cnc[nH]2)c1C (stereo not drawn)	6.82
C[C@@H](Cc1ccccc1)N(C)C	-10.7
C#CC(C)(O)CC (stereo not drawn)	-11.4
CCCC(C)C1(CC)C(=O)NC(=O)NC1=O (stereo not drawn)	0.152

Compound	activity, negative = cell killing [%]
C=CCC1(C(C)CCC)C(=O)N=C(S)NC1=O (stereo not drawn)	-15.2
CN(C)CCCCCCN(C)C (tested in a mixture with another compound)	-12.1
C[C@]12CC[C@H]3[C@@H](CCC4=C(O)C(=O)CC[C@@H]43)[C@@H]1CC[C@@H]2OC(=O)CCC1CCCC1	-14.1
CC(=O)O[C@H]1CC[C@H]2[C@@H]3CCC4=CC(=O)CCC4=C3C=C[C@]12C	-6.7
CCCCNCC(O)c1ccc(O)cc1 (stereo not drawn)	-0.799
Cc1ccccc1-n1c(CF)nc2ccc(N)cc2c1=O	0.0058
C[C@]12CC[C@H]3[C@@H](CC[C@@]45O[C@@H]4C(O)=C(C#N)C[C@]35C)[C@@H]1CC[C@@H]2O	-21.9
c1ccc2sc(SNC3CCCCC3)nc2c1	-11.7
C=CCN1CC[C@]23c4c5ccc(O)c4O[C@H]2[C@@H](O)C=C[C@H]3[C@H]1C5	3.8
C=CCN(C1=NCCN1)c1c(Cl)cccc1Cl	-0.731
O=P(O)(O)C(Cl)(Cl)P(=O)(O)O	-11.3
CCC1(CC)C(=O)NC(=O)N(C)C1=O	-23.6
COC(=O)[C@@H]1[C@H]2CC[C@@H](C[C@H]1OC(=O)c1ccccc1)N2C	4.05
CCC(=O)O[C@]1(c2ccccc2)CCN(C)C[C@H]1C	-17.1
CC(Cc1ccccc1)NC=O (stereo not drawn)	2.52
NCC(O)c1cccc(O)c1 (stereo not drawn)	-16.5

Same assay, conditions: GBM patient neurospheres viability, ATP luminescence, 48 h; at 46.1 µM (top of the series); tumour line C

Compound	activity, negative = cell killing
C[N+]1(C)CCCCC1COC(=O)C(O)(c1ccccc1)c1ccccc1 (stereo not drawn)	-16.5%
O=C(CCl)c1ccc(Oc2ccc(C(=O)CCl)cc2)cc1	-8.36%
CN[C@H]1C[C@@H](N)[C@H](O)[C@@H](O[C@@H]2O[C@H](CO)[C@H](O)[C@@H]3OC4(O[C@H]23)O[C@H](C(N)CO)[C@H](O)[C@H](O)[C@H]4O)[C@@H]1O (stereo partly drawn)	9% and -3.99%
O=C1CCCCC1CN1CCCCC1 (stereo not drawn)	-15.7%
C[C@@H]1[C@@H]2Cc3ccc(O)cc3[C@@]1(C)CCN2CC1CC1	6.7%
Clc1ccc(C2(Cn3cncn3)OCCO2)c(Cl)c1	-23.5%
O=c1[nH]cc(N(CCCl)CCCl)c(=O)[nH]1	-21.9%
CC(=O)OC1CN2CCC1CC2 (stereo not drawn)	-1.09%
O=C1CN(O)C(c2ccccc2)=c2cc(Cl)ccc2=N1	-13.2%
O=C(NC(=O)c1c(F)cccc1F)Nc1ccc(Cl)c(Oc2ncc(C(F)(F)F)cc2Cl)c1	-19.8%
O=C(NCNC(=O)NC1C(=O)NC(=O)N1CO)NC1C(=O)NC(=O)N1CO (stereo not drawn)	-7.65%
Cc1cccc(C(C)c2cnc[nH]2)c1C (stereo not drawn)	-27%
C[C@@H](Cc1ccccc1)N(C)C	-6.52%
C#CC(C)(O)CC (stereo not drawn)	-2.82%
CCCC(C)C1(CC)C(=O)NC(=O)NC1=O (stereo not drawn)	-8.48%
C=CCC1(C(C)CCC)C(=O)N=C(S)NC1=O (stereo not drawn)	-10.6%

Compound	activity, negative = cell killing
CN(C)CCCCCCN(C)C (tested in a mixture with another compound)	-16.2%
C[C@]12CC[C@H]3[C@@H](CCC4=C(O)C(=O)CC[C@@H]43)[C@@H]1CC[C@@H]2OC(=O)CCC1CCCC1	-19.8%
CC(=O)O[C@H]1CC[C@H]2[C@@H]3CCC4=CC(=O)CCC4=C3C=C[C@]12C	-16.1%
CCCCNCC(O)c1ccc(O)cc1 (stereo not drawn)	1.33%
Cc1ccccc1-n1c(CF)nc2ccc(N)cc2c1=O	-23.5%
C[C@]12CC[C@H]3[C@@H](CC[C@@]45O[C@@H]4C(O)=C(C#N)C[C@]35C)[C@@H]1CC[C@@H]2O	-5.72%
c1ccc2sc(SNC3CCCCC3)nc2c1	-8.99%
C=CCN1CC[C@]23c4c5ccc(O)c4O[C@H]2[C@@H](O)C=C[C@H]3[C@H]1C5	-4.91%
C=CCN(C1=NCCN1)c1c(Cl)cccc1Cl	-15.8%
O=P(O)(O)C(Cl)(Cl)P(=O)(O)O	-5.59%
CCC1(CC)C(=O)NC(=O)N(C)C1=O	-31.1%
COC(=O)[C@@H]1[C@H]2CC[C@@H](C[C@H]1OC(=O)c1ccccc1)N2C	-3.81%
CCC(=O)O[C@]1(c2ccccc2)CCN(C)C[C@H]1C	-18.2%
CC(Cc1ccccc1)NC=O (stereo not drawn)	-28.9%
NCC(O)c1cccc(O)c1 (stereo not drawn)	-10.7%

Reference: PubChem BioAssay (NCATS)
